High-throughput results: PubChem BioAssay, several laboratories
Anthrax LF inh2: Bacillus anthracis LF protease inhibitors, primary screen, biochemical, multiplex microsphere, MLPCN library | inhibition, % at 10 µM | AID 588501, 2011 | multiplex microsphere protease cleavage assay | 0.12% of 360,000 active; in the data active means inhibition above about 30%; further: plate controls were buffer without enzyme for full effect and enzyme alone for no effect
Target sequence (P15917 whole entry, looked up): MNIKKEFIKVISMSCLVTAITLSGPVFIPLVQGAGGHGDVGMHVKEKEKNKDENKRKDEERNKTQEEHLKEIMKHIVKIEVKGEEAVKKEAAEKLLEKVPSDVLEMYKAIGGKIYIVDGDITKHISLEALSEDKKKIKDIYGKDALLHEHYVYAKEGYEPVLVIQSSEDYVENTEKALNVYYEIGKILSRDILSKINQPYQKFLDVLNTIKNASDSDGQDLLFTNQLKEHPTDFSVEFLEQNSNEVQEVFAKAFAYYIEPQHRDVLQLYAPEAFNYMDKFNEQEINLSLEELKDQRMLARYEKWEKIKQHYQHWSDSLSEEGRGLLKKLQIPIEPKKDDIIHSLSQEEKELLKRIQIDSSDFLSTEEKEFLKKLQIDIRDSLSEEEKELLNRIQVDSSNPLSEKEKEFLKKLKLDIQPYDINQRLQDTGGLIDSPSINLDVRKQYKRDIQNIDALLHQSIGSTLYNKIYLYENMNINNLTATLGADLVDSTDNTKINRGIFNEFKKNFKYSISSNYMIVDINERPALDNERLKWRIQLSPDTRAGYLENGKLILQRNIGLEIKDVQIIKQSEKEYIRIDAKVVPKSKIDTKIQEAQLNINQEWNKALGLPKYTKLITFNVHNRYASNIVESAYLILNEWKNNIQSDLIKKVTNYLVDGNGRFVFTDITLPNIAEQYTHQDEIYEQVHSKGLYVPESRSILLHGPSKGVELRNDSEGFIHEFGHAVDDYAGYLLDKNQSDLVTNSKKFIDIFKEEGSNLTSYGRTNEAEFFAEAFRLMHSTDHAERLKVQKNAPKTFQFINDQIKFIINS
BoNT-A LC inh2: BoNT/A light chain protease inhibitors, primary screen, biochemical, flow cytometry, MLPCN library; 0.17% of 360,000 active; multiplex microsphere protease substrate cleavage; AID 588499, 2011; Botulinum neurotoxin type A light chain protease (Clostridium botulinum A str. ATCC 3502); inhibition, % at 10 µM; in the data active means inhibition above about 30%; further: plate controls were buffer without enzyme for full effect and enzyme alone for no effect
Bead autofluor: compound fluorescence in toxin protease inhibitor counterscreen | compound autofluorescence counterscreen, microsphere flow cytometry; stronger effect = higher value | fluorescence intensity (test concentration not listed) | 3.1% of 360,000 active | AID 624483; in the data active means fluorescence intensity above about 16000
BoNT F protease: BoNT/F light chain protease inhibitors, primary screen, biochemical, flow cytometry, MLPCN library | 0.22% of 360,000 active | Multiplex microsphere protease cleavage assay | inhibition, % at 10 µM | Botulinum neurotoxin type F light chain protease (Clostridium botulinum) | AID 588497, 2011; in the data active means inhibition above about 35%, passing the limit was not always enough; further: plate controls were buffer without enzyme for full effect and enzyme alone for no effect
MazF activator: activators of E. coli MazEF toxin-antitoxin RNase, primary screen, biochemical, fluorescence, uHTS; FAM/BHQ RNA-DNA oligo cleavage fluorescence, 5 h; activation, % at 20 µM; 0.32% of 350,000 active; AID 504720, 2011; in the data active means activation above about 50%
BoNT-A LC CP2: BoNT/A light chain protease inhibitors, confirmation, biochemical, flow cytometry, cherry pick 2; shares compounds with BoNT-A LC inh2; multiplex microsphere protease cleavage assay; inhibition, % at 10 µM; 10% of 150 active; AID 602325, 2012; in the data active means inhibition above about 24%
LF protease CP2: Bacillus anthracis LF protease inhibitors, confirmation, biochemical, multiplex microsphere. shares compounds with BoNT-A LC inh2. multiplex microsphere protease cleavage assay. inhibition, % at 10 µM. 7% of 150 active. AID 602327, 2012
BoNT-F LC CP2: BoNT/F light chain protease inhibitors, confirmation, biochemical, flow cytometry, cherry pick 2. inhibition, % at 10 µM. shares compounds with BoNT-A LC inh2. multiplex microsphere protease cleavage assay. 7% of 150 active
* = called active by the depositor. In the library only some 3.7% were active in any assay of this set; here they are far more common. Unless noted, no stated cut-off is given here; in the data, active means inhibition above about 25%; inactive means the rest.

Screening CCN1C(=O)C(O)(CC(=O)c2ccc3c(c2)OCCO3)c2ccccc21 (centres undefined) returned Anthrax LF inh2 0, BoNT-A LC inh2 0, Bead autofluor 5525, BoNT F protease -4 and MazF activator -1.
For COC(=O)C(C)n1cnc2c(nnn2-c2ccc(C)cc2)c1=O (centres undefined) the results were Anthrax LF inh2 -7, BoNT-A LC inh2 -1, Bead autofluor 4765, BoNT F protease -3 and MazF activator -6.
Cc1cc(Cl)ccc1C(O)c1ncc(-c2ccccc2Cl)[nH]1 (centres undefined) was read as Anthrax LF inh2 -11, BoNT-A LC inh2 0, Bead autofluor 3941 and BoNT F protease -6.
For COc1cccc(C(=O)OCC(=O)c2c[nH]c3ccccc23)c1O the results were Anthrax LF inh2 -2, BoNT-A LC inh2 1, Bead autofluor 4429, BoNT F protease -6, MazF activator 21, BoNT-A LC CP2 10, LF protease CP2 13 and BoNT-F LC CP2 37*.
`O=S(=O)(NC1C2CC3CC(C2)CC1C3)c1ccc(F)cc1` (centres undefined) gave Anthrax LF inh2 inconclusive, BoNT-A LC inh2 inconclusive, Bead autofluor inconclusive, BoNT F protease 14 and MazF activator 2.
For Cc1cc2cc(CNC(=O)c3ccc(S(=O)(=O)N4CCCCC4)cc3)ccc2n1C the results were Anthrax LF inh2 -81, BoNT-A LC inh2 80*, Bead autofluor 1944, BoNT F protease -78, MazF activator -15, BoNT-A LC CP2 2, LF protease CP2 -2 and BoNT-F LC CP2 -2.
Screening C[C@H](O)[C@@H]1C(=O)N2CCc3ccc(-c4ccccc4)cc3[C@@H]2C[C@@H]1N(C)C(=O)Nc1cc(Cl)cc(Cl)c1 returned Anthrax LF inh2 3, BoNT-A LC inh2 0, Bead autofluor 3635, BoNT F protease -6 and MazF activator -26.
Screening COc1ccc(Cc2c(-c3ccc(OC)c(OC)c3)nc3c(C)cc(Br)cn23)c(C)c1 returned Anthrax LF inh2 20, BoNT-A LC inh2 32*, Bead autofluor 7593, BoNT F protease -3, BoNT-A LC CP2 11, LF protease CP2 8 and BoNT-F LC CP2 -2.
Cc1ccc(C)c(NS(=O)(=O)c2ccc3oc(=O)ccc3c2)c1 was read as Anthrax LF inh2 -18, BoNT-A LC inh2 -23, Bead autofluor 3201, BoNT F protease -23 and MazF activator 13.
`O=C(OCC(=O)c1c[nH]c2ccccc12)c1ccc(OC(F)F)cc1` gave Anthrax LF inh2 4, BoNT-A LC inh2 2, Bead autofluor 3716, BoNT F protease -5, MazF activator 4, BoNT-A LC CP2 2, LF protease CP2 2 and BoNT-F LC CP2 0.
Screening Cc1ccc(-c2nc3cc(C)c(Br)c(C)n3c2Cc2cccc(Cl)c2)cc1 returned Anthrax LF inh2 -5, BoNT-A LC inh2 1, Bead autofluor 4668, BoNT F protease 0, BoNT-A LC CP2 26*, LF protease CP2 -2 and BoNT-F LC CP2 16.
For NC(=O)C1CCN(c2oc(-c3cccs3)nc2S(=O)(=O)c2ccc(Br)cc2)CC1 the results were Anthrax LF inh2 -13, BoNT-A LC inh2 0, Bead autofluor 3697, BoNT F protease -8 and MazF activator 1.
Screening COc1ccc(-c2nc3cc(C)c(Br)c(C)n3c2Cc2ccsc2)cc1OC returned Anthrax LF inh2 0, BoNT-A LC inh2 2, Bead autofluor 4388, BoNT F protease -4, BoNT-A LC CP2 3, LF protease CP2 -2 and BoNT-F LC CP2 -7.
`COc1ccc(C(CNC(=O)C(CCSC)NC(=O)c2ccccc2Cl)N2CCCC2)cc1` (centres undefined) gave Anthrax LF inh2 7, BoNT-A LC inh2 -15, Bead autofluor 15232, BoNT F protease 43*, MazF activator -1, BoNT-A LC CP2 -5, LF protease CP2 1 and BoNT-F LC CP2 14.
For Cc1cc2ccccc2n1CCNC(=O)C(C)(C)C the results were Anthrax LF inh2 12, BoNT-A LC inh2 96*, Bead autofluor 2350, BoNT F protease -16, MazF activator -14, BoNT-A LC CP2 11, LF protease CP2 10 and BoNT-F LC CP2 11.
Screening CCN(CC)c1ccc(C=Nc2cccc(S(=O)(=O)N3CCOCC3)c2)c(O)c1 returned Anthrax LF inh2 46*, BoNT-A LC inh2 51*, Bead autofluor 3355, BoNT F protease 17, MazF activator 2, BoNT-A LC CP2 16, LF protease CP2 14 and BoNT-F LC CP2 5.
CCCc1nn2c(-c3ccccc3)nnc2o1 was read as Anthrax LF inh2 -7, BoNT-A LC inh2 1, Bead autofluor 3684, BoNT F protease 0 and MazF activator 3.
COc1cccc(C(=O)NCc2cccnc2)c1 was read as Anthrax LF inh2 -3, BoNT-A LC inh2 0, Bead autofluor 10426, BoNT F protease -6 and MazF activator -1.
`O=C(Nc1nnc(SCc2ccccc2Cl)s1)C1COc2ccccc2O1` (centres undefined) gave Anthrax LF inh2 1, BoNT-A LC inh2 1, Bead autofluor 3752, BoNT F protease -5 and MazF activator -1.
`COc1ccc(-c2nc3cc(C)c(Br)c(C)n3c2Cc2ccccc2C(F)(F)F)cc1OC` gave Anthrax LF inh2 -8, BoNT-A LC inh2 1, Bead autofluor 5906, BoNT F protease -7, BoNT-A LC CP2 2, LF protease CP2 -2 and BoNT-F LC CP2 -2.
`O=C(Nc1ccc(-n2nncc2-c2ccco2)cc1)c1cccc(F)c1` gave Anthrax LF inh2 -5, BoNT-A LC inh2 -1, Bead autofluor 12002, BoNT F protease -15 and MazF activator -8.
`Cn1ccc2c(-c3ccc(C(N)=O)cc3)cc3c(c21)C1CCC3C1` (centres undefined) gave Anthrax LF inh2 6, BoNT-A LC inh2 0, Bead autofluor 6175, BoNT F protease -5, BoNT-A LC CP2 1, LF protease CP2 2 and BoNT-F LC CP2 4.
For Cc1[nH]c2ccc(CNS(=O)(=O)c3ccc(S(=O)(=O)N4CCOCC4)cc3)cc2c1C the results were Anthrax LF inh2 0, BoNT-A LC inh2 0, Bead autofluor 6262, BoNT F protease -1, MazF activator -1, BoNT-A LC CP2 2, LF protease CP2 -3 and BoNT-F LC CP2 -2.
`Cc1nc(SC(C(=O)c2ccccc2)c2ccccc2)nc2ccccc12` (centres undefined) gave Anthrax LF inh2 0, BoNT-A LC inh2 1, Bead autofluor 2118, BoNT F protease 4 and MazF activator -1.
